Shown are actives, neighbours in structure and some others; about 4.2% of the full set was active somewhere.
MCF10A rerep = DNA re-replication induction in MCF 10a cells; MCF 10A DNA re-replication, Hoechst nuclear intensity, 48 h; Potency, µM (top dose mostly 46.1 µM), usual class: activators; 350,000 tested, 2.9% active; also: nearly all actives have a fitted effect of over 50% in size
SW480 rerep = DNA re-replication induction in SW480 cells; 340,000 tested, 1.8% active; SW480 DNA re-replication, Hoechst DNA content imaging, 48 h; AID 624297; Potency, µM (highest dose often 46.1 µM), usual class: activators; also: nearly all actives have a fitted effect of over 55% in size
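Per well, 250 cells were exposed to pinned compound for 48 hr. Nuclear DNA was visualised with Hoechst (40 min, 37 C) and total object intensity recorded by fluorescence scanning.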
a7 integrin act = activators of alpha7 integrin expression for muscular dystrophy | AID 624291 | 350,000 tested, 0.064% active | Potency, µM (series often up to 38.3 µM), actives largely listed as activators | alpha7betagal myoblasts, beta-gal FDG fluorescence, 48 h; also: nearly all actives have a fitted effect of over 60% in size
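alpha7betagal+/- myoblasts (passage 13, 250/well) treated 48 h at 37C with compounds at 1:260 dilution of DMSO stock. Lysed, then beta-galactosidase activity read as FDG fluorescence (ex 480/em 540) after 30 min, with pre-read for autofluorescence.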
A-T KAP1 phos = candidate therapy for ataxia-telangiectasia | F2112 A-T fibroblasts, KAP-1 phosphorylation AlphaLISA; neocarzinostatin DNA damage 30 min before lysis | Potency, µM (titrated, usually from 57.5 µM), actives largely listed as activators | 320,000 tested, 0.19% active; also: nearly all actives have a fitted effect of over 45% in size
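ATM-like activity read as KAP-1 phosphorylation via AlphaLISA donor/acceptor antibody pairs after lysis and 6 hr at 25C. Cells were ATM-null patient fibroblasts (F2112, hTERT), dosed 60 min, then exposed to the DSB inducer NCS for 30 min.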
Mito fusion act = inhibitors of mitochondrial division or activators of mitochondrial fusion; 320,000 tested, 0.23% active; S. cerevisiae fusion-defective mutant growth rescue, CellTiterGlo 48 h; Potency, µM (highest dose often 46.1 µM), most hits filed as activators; also: nearly all actives have a fitted effect of over 45% in size
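Yeast fusion mutant, YPEG (non-fermentable carbon), compound, 48 h at 37C non-permissive; CellTiterGlo added, 10 min RT, luminescence read. Rescued growth = division inhibition.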
Hits are given with their value; – = inactive; ? = inconclusive; · = no result given; [ ] = another dose, or the depositor's remark. Calls follow the shape of the dose curve; as a rule, active = well fitted activation curve with a large enough effect; inconclusive = small, poorly fitted or top-dose-only effect; inactive = no such curve, though single readings can be large or run the other way.

SMILES	MCF10A rerep	SW480 rerep	a7 integrin act	A-T KAP1 phos	Mito fusion act
O=c1cc(O)c2sc(Nc3ccc(F)cc3)nc2[nH]1	16.4µM	?	–	–	–
CC1=CC(C)(C)Nc2ccc(C)cc21	–	–	–	–	–
CN1C(=O)C(O)(CC(=O)c2cccc(-n3cccc3)c2)c2ccccc21 (stereo not given)	–	–	–	–	–
Cc1nc(Cc2nnc(SCC(=O)N3CCN(c4ccc(F)cc4)CC3)o2)cs1	–	–	–	–	–
COc1ccccc1N1CCN(C(=O)c2c(-c3ccccc3)noc2C)CC1	11µM	?	–	–	–
CCCCSc1nc(N)c(C#N)c(-c2cccs2)c1C#N	?	–	–	–	4µM
O=[N+]([O-])c1cc(Cl)c2cccnc2c1O	2.59µM	?	–	–	?
CC1C2(C)OC(=N)C(C#N)(C(C)O2)C1(C#N)C#N (stereo not given)	?	1.3µM	–	–	–
COc1ccc(/C=C/C(=O)c2ccccc2)c(OC)c1	–	?	–	–	–
CCCCc1c(O)c2ccccc2[nH]c1=O	–	–	–	–	–
Cc1cc(C)cc(NC(=O)Cn2c(=O)oc3cc(S(=O)(=O)N4CCC(C)CC4)ccc32)c1	16µM	?	–	–	–
CN(C)/C=C1\C(=O)ON=C1c1ccccc1	–	–	–	–	–
Cc1cc(Cl)ccc1Oc1ccccc1C(=O)CC#N	23µM	–	–	–	–
Cc1ccc(NC(=O)CCc2nnc3ccc(NCc4ccco4)nn23)cc1	–	–	–	–	–
COc1cc2oc(=O)cc(-c3ccc(-c4ccc(N(C)C)cc4)cc3)c2c(OC)c1OC	1µM	–	–	–	·
CCn1ccnc1CN(C)Cc1cn(-c2cccc(C)c2)nc1-c1cccc(F)c1	5.8µM	?	–	–	–
C[C@@H]1CN([C@@H](C)CO)C(=O)CCCn2nncc2CO[C@H]1CN(C)S(=O)(=O)c1ccc(Oc2ccccc2)nc1	·	·	–	·	·
O=C(/C=C/c1ccc(Cl)cc1Cl)c1ccc[nH]1	–	?	–	–	–
CC1CCN(S(=O)(=O)c2ccc3c(c2)oc(=O)n3CC(=O)NCc2ccc3c(c2)OCO3)CC1	–	–	–	–	–
N=c1c(C(=O)NC2CCCCC2)cc2c(=O)n3ccccc3nc2n1CC1CCCO1 (stereo not given)	?	18µM	–	–	–
CC1(C2CCC3(C)OC3C2)CO1 (stereo not given)	–	–	–	·	·
Cc1noc(C)c1COc1cccc(C(=O)OCC(=O)N2CC(=O)Nc3ccccc32)c1	1.8µM	9.2µM	–	–	–
COc1cccc(/C=N/NC(=O)CNC(=O)COc2ccccc2)c1O	–	3.3µM	–	–	–
S=c1cn[nH]c2ccccc12	–	–	–	·	·
Cc1ccc(S(=O)(=O)N2CCC(=O)N(C(CO)Cc3ccccc3)CC2)cc1 (stereo not given)	–	–	–	–	–
SMILES	MCF10A rerep	SW480 rerep	a7 integrin act	A-T KAP1 phos	Mito fusion act
C=CCOC(=O)C1=C(C)NC(=O)NC1c1ccc(OC(=O)c2ccco2)c(OC)c1 (stereo not given)	–	–	–	–	–
CCN1C(=O)/C(=C/c2cccs2)N(C)C1=S	–	–	–	–	–
CCOc1ncccc1C(=O)N1CCCSC1=Nc1ccc(C(C)=O)cc1	0.92µM	–	–	–	–
O=C(O)c1ccc(NC(=S)NC(=O)c2cccc(COc3ccccc3)c2)cc1	–	–	–	–	–
Nn1cc(-c2ccccc2)nc1SCC(=O)Nc1ccc2c(c1)OCO2	–	–	–	–	–
COc1cccc(/C=C2\SC(=O)NC2=O)c1OCc1ccc(C(=O)O)cc1	–	–	–	–	–
CCCc1cc(=O)oc2cc(OCC(=O)NCCN3CCOCC3)c(Cl)cc12	·	·	–	·	·
CC1(C)CC2CC(C)(CN2S(=O)(=O)c2ccc(F)cc2F)C1 (stereo not given)	–	–	–	–	–
Cc1ccc(S(=O)(=O)NCCC(=O)N2CCN(c3ccccc3)CC2)cc1C	–	–	·	–	·
CCOC(=O)c1c(-c2cc(OC)c(OC)c(OC)c2)csc1N	·	·	–	·	·
N#Cc1ccc(/C=C/C(=O)c2ccccc2)cc1	20.6µM	–	–	–	–
Cc1ccccc1OCC(=O)OCC(=O)NC1CCCC(C)C1C (stereo not given)	·	·	–	·	·
CCN(CC)c1ccc(C(=C2C=CC(=[N+](CC)CC)C=C2)c2ccc(N(CC)CC)cc2)cc1	?	21µM	?	·	·
Cc1cc(N/N=C/c2cccc([N+](=O)[O-])c2)nc(-n2nc(C)cc2C)n1	?	3.7µM	–	–	–
CC12CCC(=O)N1C(C(=O)Oc1cccc(F)c1)CS2 (stereo not given)	·	·	–	·	·
O=c1[nH]c(/C=C/c2ccccc2OC(F)F)nc2c1cnn2-c1ccccc1	15µM	?	–	–	–
COCCn1c(C)cc(C(=O)CN2CCCCC2)c1C	–	–	–	–	–
O=C(N/N=C/c1ccc2ncccc2c1)c1cc(-c2cccs2)nc2ccccc12	5.8µM	–	–	–	–
Cc1cc(NC(=O)c2cccc(S(=O)(=O)N3c4ccccc4CC3C)c2)no1 (stereo not given)	–	?	–	–	–
